Screens deposited in PubChem by National Center for Advancing Translational Sciences (NCATS).
Compounds with a hit are over-represented: about 5.7% of the library has one in this group of screens.
NPSR antag: blocks cAMP signaling of the human neuropeptide S receptor; 1% of 220,000 active; Potency, µM (highest dose often 38.3 µM), usual class: inhibitors; Q6W5P4; CHO-NPSR cells, cAMP TR-FRET, antagonist mode; note: nearly all actives have a fitted effect of over 50% in size
Target sequence (Q6W5P4 whole entry, looked up): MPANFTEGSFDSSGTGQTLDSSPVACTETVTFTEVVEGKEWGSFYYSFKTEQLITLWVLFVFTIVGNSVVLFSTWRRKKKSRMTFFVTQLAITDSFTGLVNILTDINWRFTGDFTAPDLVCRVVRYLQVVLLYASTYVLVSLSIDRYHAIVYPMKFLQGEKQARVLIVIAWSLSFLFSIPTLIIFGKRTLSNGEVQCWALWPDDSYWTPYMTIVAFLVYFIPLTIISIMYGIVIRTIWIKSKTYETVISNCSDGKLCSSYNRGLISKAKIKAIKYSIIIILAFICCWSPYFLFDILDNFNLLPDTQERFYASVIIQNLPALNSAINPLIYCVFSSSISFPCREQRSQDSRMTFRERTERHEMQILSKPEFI
Gal4-VP16 FLuc: Gal4-VP16 reporter inhibition counter-screen; Drosophila S2 Gal4-VP16 UAS-luciferase, luminescence, 20 h; Potency, µM (highest dose often 53.6 µM), actives largely listed as inhibitors; 3.5% of 310,000 active;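 note: Gal4-VP16 expression switched on by copper sulfate through the metallothionein promoter; nearly all actives have a fitted effect of over 50% in size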
RORgamma inh: inhibitors of mouse ROR gamma transcriptional activity. P51450. Drosophila S2 Gal4-RORgamma UAS-luciferase reporter, 20 h. Potency, µM (titrated, usually from 53.6 µM), hits mostly inhibitors. 5.4% of 310,000 active; note: nearly all actives have a fitted effect of over 60% in size
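Luciferase reporter read in Schneider cells carrying Gal4-RORγ (mouse) and UAS-Photinus luciferase; cells given compound 1 h before 700 uM copper sulfate induction, then incubated 20 h at ambient temperature.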
B2AR arrestin: agonists driving beta-arrestin recruitment to human beta2-adrenergic receptor. P07550. beta-arrestin recruitment to beta2AR, cell-based reporter. Potency, µM (series often up to 46.1 µM), most hits filed as activators. 0.02% of 330,000 active. AID 492947; note: nearly all actives have a fitted effect of over 65% in size
A number is an active result; 0 = inactive; ? = inconclusive; - = not tested or not shown; [ ] = another dose, or the depositor's remark. Calls come from the whole dose curve; as a rule, active = well fitted curve in the direction sought with a large enough effect; inconclusive = small, poorly fitted or top-dose-only effect, or another doubt; inactive = no such curve, though single readings can be large; an effect the other way counts as inactive or inconclusive.

SMILES | NPSR antag | Gal4-VP16 FLuc | RORgamma inh | B2AR arrestin
CC(C)CN1C(=O)c2ccccc2C1(O)Cc1ccccc1 (centres undefined) | 0 | 20µM | ? | 0
O=C(N/N=C/c1c(Cl)cccc1Cl)c1cccc(F)c1 | 0 | ? | ? | 0
O=C(O)c1ccc(OCc2ccc(C(=O)O)o2)cc1 | - | 0 | 0 | 0
CCOCCCn1c(=N)c(C(N)=S)cc2c(=O)n3cccc(C)c3nc21 | 0 | 14µM | 0 | 0
Cc1cccc(NC(=O)CSc2nnc(-c3ccccc3C)o2)c1 | 0 | 0 | 5.01µM | 0
O=C1CSC(c2cccc([N+](=O)[O-])c2)N1CCc1ccccc1 (centres undefined) | - | 0 | 0 | 0
Cc1ccc(-c2cc(C(F)(F)F)n3nc(C(=O)NCCCn4ccnc4)cc3n2)cc1C | 0 | 0 | 0 | 0
COC(=O)N1CCC[C@@]2(CCN(c3ccccn3)C2)C1 | - | 0 | 0 | -
CCCOC(=O)c1ccc(OCC(O)Cn2c(C)nc3ccccc32)cc1 (centres undefined) | 0 | 3.2µM | ? | 0
Cc1ccnc(NC(=O)c2ccccc2NC(=O)c2ccc(Cl)cc2Cl)c1 | - | 13µM | ? | 0
Cc1ccccc1NC(=O)/C(C#N)=C/c1ccc(-c2ccc(Cl)c(C(=O)O)c2)o1 | - | 17.8µM | 0 | 0
CCOC(=O)c1ccc(NC(=O)CC2Sc3ncnn3C2=O)cc1 (centres undefined) | 0 | 22µM | ? | 0
Cc1cc(C(F)(F)F)c2c(N)c(C(=O)Nc3cc(C)on3)sc2n1 | ? | 4µM | 7.1µM | 0
Cc1cc(C(=O)N/N=C/c2ccccn2)n[nH]1 | 0 | 0 | 0 | 0
COc1ccc(/C=C2/SC(=S)N(CCCC(=O)Nc3ccc(O)cc3)C2=O)cc1OC | - | 0 | 0 | 0
CC1CN(C(=S)NC(=O)c2ccc(Cl)cc2)CC(C)O1 (centres undefined) | - | 0.79µM | 1.6µM | 0
Cc1ccc(C(=O)NC(=S)Nc2cccc(NC(=O)c3ccccc3)c2)cc1[N+](=O)[O-] | 0 | 3.5µM | 2.5µM | 0
CCN(CC)S(=O)(=O)c1ccc(C(=O)OCC(=O)Nc2ccc(-c3nc4ccc(C)cc4s3)cc2)cc1 | 0 | ? | 0.398µM | 0
COc1ccc(-c2cc(NCCc3ccncc3)n3ncnc3n2)cc1 | 0 | ? | 0 | 0
Cc1ccc(C(C)NC(=S)NCc2ccc(F)cc2)cc1C (centres undefined) | - | 5µM | 3.5µM | 0
O=C(NCCc1ccccn1)c1nc(Cn2ccc([N+](=O)[O-])n2)no1 | - | 0 | 0 | 0
Cc1cc(=O)c2c(O)c3c(O)cc(O)c4c5c(O)cc(O)c6c(O)c7c(=O)cc(C)c8c1c2c(c34)c(c65)c78 | - | 0 | 0 | -
CCSc1nnc(NC(=O)c2cccc(S(=O)(=O)N(C)c3ccc(C)cc3)c2)s1 | 0 | ? | 15.8µM | 0
O=C(O)CCN1C(=O)c2ccc(Oc3ccc([N+](=O)[O-])cc3)cc2C1=O | - | ? | 0 | 0
CC(C)=CCC/C(C)=C/CO/N=C1/C[C@@H](O)[C@@H](O)[C@@H]2[C@H]3C(=O)N(c4ccc(F)cc4F)C(=O)[C@@H]3CC[C@H]12 | - | 0[10 µM] | 0[10 µM] | -
SMILES | NPSR antag | Gal4-VP16 FLuc | RORgamma inh | B2AR arrestin
CC/C(=N\NC(=S)NC(C)C)c1ccc(OC)c(OC)c1 | 0 | 10µM | 4.47µM | ?
COCCCNC(=S)N(Cc1ccccc1)Cc1ccccc1 | ? | ? | 15.8µM | 0
C=C(C)COc1ccc(-c2[nH]ncc2Oc2ccccc2OCC)c(O)c1 | ? | 0 | 0 | 0
COc1ccc(C(=O)Nc2nc3ccccc3[nH]2)cc1S(=O)(=O)N1CCOCC1 | 0 | 0 | ? | 0
O=C(CCCN1C(=O)/C(=C\c2cccs2)SC1=S)Nc1cc([N+](=O)[O-])ccc1O | - | 20µM | ? | 0
COCC(=O)N1CCC(Oc2ccc(C(=O)NCCc3ncccc3C)cc2)CC1 | - | 0 | 0 | 0
O=C(CO)[C@@H](O)C(O)[C@@H](O)CO (some centres undefined) | - | 0 | 0 | -
CCCC[C@H](NC(=O)[C@H](CC(C)C)NC(=O)CNC(=O)[C@@H](NC(=O)[C@H](Cc1ccccc1)NC(=O)[C@H](CO)NC(=O)[C@@H](N)CC(=O)O)C(C)C)C(N)=O | - | 0 | 0 | -
CCn1cnc2cc(NS(=O)(=O)c3ccc(OC)c(OC)c3)ccc21 | - | 0 | 0 | 0
COC(=O)[C@@H]1O[C@@H](c2c(OC)c(OC)c(C)c(OC)c2OC)[C@H](C)[C@@H](O)[C@@H]1C | - | 0[10 µM] | 0[10 µM] | -
CCOC(=O)c1ccccc1-n1c(C)cc(C2N=C(N)Nc3nc4ccccc4n32)c1C (centres undefined) | 12.6µM | 0 | 0 | 0
Cc1ccc(-c2ccc(/C=N/NC(=O)CN3CCCC3)o2)cc1Cl | 0 | 0 | 11µM | 0
NCC1CCC(N)C(O[C@@H]2C(O)[C@H](O[C@H]3OC(CO)C(O)C(N)C3O)[C@@H](N)C[C@H]2N)O1 (some centres undefined) | - | 0 | 0 | -
COc1ccccc1NC(=S)NCCc1ccc(F)cc1 | 0 | 0[10 µM] | 5.01µM | 0
COc1cccc2cc(C(C)N(CCCN3CCOCC3)C(=S)Nc3cccc(C)c3C)oc12 (centres undefined) | ? | 0[10 µM] | 11.2µM | 0
CO[C@@H]1COC(=O)[C@H](COCc2ccccc2)NC(=O)C/C=C\[C@@H](C)[C@H](OC)COC(=O)[C@H](COCc2ccccc2)NC(=O)C/C=C\[C@H]1C | - | 0[10 µM] | 0[10 µM] | -
Cc1ccc(C(=O)/C=C/Nc2ccccc2C(N)=O)cc1 | 0 | 2.82µM | 0.501µM | 0
CS(=O)(=O)c1sc(C#N)c2c1C(=O)CC(c1ccccc1)C2 (centres undefined) | ? | 4.47µM | 4.47µM | 0
CN(Cc1ccco1)c1ncnc2ccc(-c3cccc(Cl)c3)cc12 | - | - | - | 0
Cc1scc(C(=O)N/N=C/c2ccc(OC(C)C)cc2)c1C | 0 | 0 | 0 | 0
CC(C)OC(=O)[C@@H]1CC[C@H](C)[C@@H](CCC[C@@H]2C[C@@H](O)C[C@H](CC#N)O2)O1 | - | 0 | 0 | -
NS(=O)(=O)c1ccc(CCNc2ccnc3cc(Cl)ccc23)cc1 | - | 0 | 0 | 0
O=c1cc(O)n(C2CCCCCC2)c(=O)[nH]1 | - | 0 | 0 | 0
CCOc1cc(/C=C/c2ccc3cccc([N+](=O)[O-])c3n2)cc(Cl)c1O | ? | 0 | ? | 0
COc1ccc(C2=C/C(=C\c3ccccc3OC(C)=O)C(=O)O2)cc1 | - | 0 | 0 | 0
SMILES | NPSR antag | Gal4-VP16 FLuc | RORgamma inh | B2AR arrestin
CCNc1ncc2nc(-c3cn(C)c4ccccc34)c(=O)n(-c3ccccc3)c2n1 | - | 0 | 0 | -
CCCCN1CNC(=S)N(c2cc(C)ccc2C)C1 | 0 | 10µM | 14µM | 0
O=C1OC(Nc2cc(Br)cc3cccnc23)c2ccccc21 (centres undefined) | 0 | 11µM | ? | 0
CSCSC1=C(C#N)C(c2ccc(Cl)cc2)C(C(C)=O)=C(C)N1 (centres undefined) | 0 | ? | 14µM | 0
CC(=O)Oc1ccc(Cn2cnc3cc4ccccc4cc32)cc1 | 0 | 0 | 0 | 0
COc1ccc(NC(=S)N(CCCN2CCOCC2)C(C)c2cc3cccc(OC)c3o2)cc1 (centres undefined) | 0 | 0[10 µM] | 0 | 0
COc1cc([N+](=O)[O-])ccc1-c1ccc(/C=N/NC(=O)c2ccccc2O)o1 | 0 | 4µM | 1µM | 0
Cc1ccc(-c2cc3c(N=O)c4ccccc4c-3n[nH]2)cc1 | 0 | ? | 10µM | 0
COc1c(O)cc2oc(-c3ccc(O)cc3)cc(=O)c2c1O | 0 | ? | ? | 0
Cc1ccc(S(=O)(=O)N2CCN(c3ccnc4cc(Cl)ccc34)CC2)cc1 | ? | 15.8µM | ? | 0
COc1ccc(NC(=O)/C(Cl)=C(/Cl)S(=O)Cc2ccccc2Cl)cn1 (centres undefined) | 5µM | 4.5µM | 1µM | 0
